# PubChem BioAssay
# Unmarked numbers belong to inactive results.
# Molecular target: NADPH oxidase 2 (Homo sapiens) (UniProt P04839)
# Test: compounds shifting NOX2 Amplex Red fluorescence – cell-based, HEK293-NOX2, PMA-stimulated, NOX inhibitor project, primary screen (AID 1159); note: test concentration not given here
# Conditions: 45 min, higher = more signal, called active from +8 up or from −8 down
# NADPH oxidase 2 (Homo sapiens), sequence (P04839 whole entry, looked up): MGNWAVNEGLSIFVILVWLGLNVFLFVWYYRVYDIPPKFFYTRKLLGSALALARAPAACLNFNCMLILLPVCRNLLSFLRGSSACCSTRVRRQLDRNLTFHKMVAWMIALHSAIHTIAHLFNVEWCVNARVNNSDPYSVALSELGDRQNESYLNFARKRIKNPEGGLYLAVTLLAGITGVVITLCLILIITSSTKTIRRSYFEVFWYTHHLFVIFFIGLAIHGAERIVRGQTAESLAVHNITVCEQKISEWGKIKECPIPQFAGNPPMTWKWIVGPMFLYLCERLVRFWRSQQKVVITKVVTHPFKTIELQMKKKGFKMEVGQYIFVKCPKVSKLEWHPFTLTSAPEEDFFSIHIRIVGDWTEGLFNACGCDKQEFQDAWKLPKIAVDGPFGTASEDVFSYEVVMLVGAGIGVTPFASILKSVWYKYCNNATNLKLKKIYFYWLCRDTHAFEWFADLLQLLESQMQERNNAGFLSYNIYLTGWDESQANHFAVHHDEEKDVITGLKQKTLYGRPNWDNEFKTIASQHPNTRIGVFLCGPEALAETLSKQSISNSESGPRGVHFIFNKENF
row,Compound,z-score
1,C=C(COC)/C(=C/C[C@H](OC(C)=O)c1ccc(CO)o1)c1cc(C(=O)OC)ccc1OC,-1.85
2,COC(=O)[C@@]1(Cc2ccc(OC)cc2)[C@H]2c3cc(C(=O)N(C)C)n(C)c3C[C@H]2CN1C(=O)c1ccccc1,1.12
3,CCOC(=O)[C@H]1C/C=C/C[C@H](C(=O)OCC)C(=O)O[C@H]2[C@@H](OC)O[C@H](CO)[C@@H](OC(=O)c3c(OC)cccc3OC)[C@@H]2OC1=O,-3.32
4,CC(C)NC(=O)[C@@]1(c2ccc([N+](=O)[O-])cc2)CC(=O)N(C2CCCCC2)[C@@H]1c1ccc(CO)cc1I,0.824
5,CN1C(=O)C2C=CC(C(O)c3ccc([N+](=O)[O-])cc3)N(N3CCCCC3)C2C1=O (stereo not drawn),0.114
6,COCCOC(=O)N1C(=O)[C@@]2(c3cc(C#CCNC(N)=O)ccc31)[C@H](C(=O)N1CCN(c3ncccn3)CC1)[C@H]1C(=O)O[C@H](c3ccccc3)[C@H](c3ccccc3)N1[C@@H]2c1ccc(OCCO)cc1,1.64
7,O=C1NC(=O)C2C1C=CC(C(O)c1cc(C(F)(F)F)cc(C(F)(F)F)c1)N2Nc1ccccn1 (stereo not drawn),-1.17
8,COCCOC(=O)N1C(=O)[C@@]2(c3ccccc31)[C@H](C(=O)N1CCc3cc(OC)c(OC)cc3C1)[C@H]1C(=O)O[C@H](c3ccccc3)[C@H](c3ccccc3)N1[C@@H]2c1ccc(OCCO)cc1,0.238
9,COC(=O)C(CC#Cc1ccc2c(c1)[C@]1(C(=O)N2)[C@H](C(=O)Nc2nc3ccccc3s2)[C@H]2C(=O)O[C@H](c3ccccc3)[C@H](c3ccccc3)N2[C@@H]1c1ccccc1OCCO)C(=O)OC,1.28
10,CN1C(=O)C2C=CC(C(O)c3ccccc3)N(N(c3ccccc3)c3ccccc3)C2C1=O (stereo not drawn),-1.19
11,COC(=O)[C@@]1(CCS(=O)(=O)c2ccccc2)N=C(c2ccc(OCCCO)cc2)O[C@H]1c1ccccc1CN=[N+]=[N-],-0.899
12,COC(=O)[C@H](Cc1ccccc1)N1CC2=C[C@@H](C3CC3)n3c(=O)n(C)c(=O)n3[C@H]2[C@@H]1[C@@H](O)Cc1ccccc1,-0.813

# Molecular target: NADPH oxidase 4 (Homo sapiens) (UniProt Q9NPH5)
# Sequence (Q9NPH5 whole entry, looked up): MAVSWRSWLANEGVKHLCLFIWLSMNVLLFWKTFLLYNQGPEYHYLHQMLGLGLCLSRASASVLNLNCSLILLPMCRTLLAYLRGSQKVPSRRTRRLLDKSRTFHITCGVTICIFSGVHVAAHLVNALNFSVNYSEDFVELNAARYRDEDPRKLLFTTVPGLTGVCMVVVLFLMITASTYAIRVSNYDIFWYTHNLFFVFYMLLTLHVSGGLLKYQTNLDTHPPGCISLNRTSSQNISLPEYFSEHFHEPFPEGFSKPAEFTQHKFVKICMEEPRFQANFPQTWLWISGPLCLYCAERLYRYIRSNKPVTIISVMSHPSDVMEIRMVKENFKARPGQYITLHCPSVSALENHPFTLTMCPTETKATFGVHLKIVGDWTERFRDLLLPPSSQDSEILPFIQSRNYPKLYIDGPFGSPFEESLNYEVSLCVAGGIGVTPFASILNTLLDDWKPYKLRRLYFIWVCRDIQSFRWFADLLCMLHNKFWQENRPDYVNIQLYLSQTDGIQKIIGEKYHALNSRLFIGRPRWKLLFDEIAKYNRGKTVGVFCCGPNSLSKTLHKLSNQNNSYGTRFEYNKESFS
# Test: compounds shifting NOX4 Amplex Red fluorescence – cell-based, HEK293-NOX4, tetracycline-induced, NOX inhibitor project, primary screen (AID 1160)
# Conditions: HEK293-NOX4, Amplex Red H2O2 fluorescence, 45 min; higher = more signal, called active from +8 up or from −8 down
row,Compound,z-score
1,CC[C@@H]1C=C(C(=O)O)[C@H](c2ccc(Br)cc2)N1S(=O)(=O)c1ccc(C)cc1,-0.117
2,O=C1c2ccccc2[C@](Cc2ccccc2I)(C(=O)NCCN2CCOCC2)[C@H](c2ccc(CO)cc2)N1Cc1ccccc1Cl,0.707
3,COC(=O)[C@@]1(Cc2ccc(OC)cc2)[C@H]2c3cc(C(=O)N4CCCC4)n(CCN4CNCC4=O)c3C[C@H]2CN1C(=O)c1ccccc1,-2.36
4,COC(=O)[C@@]1(Cc2ccc(OC)cc2)[C@@H]2C(=CC(=O)[C@H]2CC(=O)C(=O)N2CCCC2)CN1C(=O)c1ccccc1,1.54
5,C=CCNC(=O)[C@@H]1[C@H]2C(=O)O[C@H](c3ccccc3)[C@H](c3ccccc3)N2[C@H](c2ccc(O)cc2)[C@@]12C(=O)N(C(=O)OCCOC)c1ccc(C#CCNC(N)=O)cc12,0.438
6,Cc1ccc(S[C@]2(C(=O)NCCCN(C)C)CC(=O)N(Cc3cc(C(F)(F)F)cc(C(F)(F)F)c3)[C@@H]2c2ccc(CO)cc2)cc1,0.414
7,COc1ccc([Si](C)(C)[C@H]2[C@H](CCO)O[C@@]3(C(=O)N(Cc4ccc(N(C=O)c5ccccc5)cc4)c4ccccc43)[C@@H]2C)cc1,0.859
8,[N-]=[N+]=Nc1ccccc1[C@H]1OC(c2ccc(OCCCO)cc2)=N[C@@]1(CCS(=O)(=O)c1ccccc1)C(N)=O,0.067
9,NC(=O)NCC#Cc1ccc2c(c1)[C@]1(C(=O)N2)[C@H](c2ccccc2OCCO)N2[C@H](c3ccccc3)[C@H](c3ccccc3)OC(=O)[C@H]2[C@@H]1C(=O)Nc1nc2ccccc2s1,1.32
10,CCCC=C(CCC)[C@@H](NC(=O)c1cccs1)c1ccc(C(F)(F)F)cc1,-3.52
11,CN(C)C(=O)[C@]1(Cc2ccccc2N=[N+]=[N-])N=C(c2ccc(OCCCO)cc2)O[C@@H]1c1ccccc1N=[N+]=[N-],0.482
12,COC(=O)[C@@]1(Cc2ccc(OC)cc2)[C@H]2c3cc(C(=O)N(C)C)n(Cc4ccccn4)c3C[C@H]2CN1C(=O)c1ccccc1,-1.32
13,COC(=O)[C@@]1(Cc2ccc(F)cc2)[C@H]2c3cc(C(=O)N4CCCC4)n(CCCNc4ncc(C(F)(F)F)cc4Cl)c3C[C@H]2CN1C(=O)c1ccccc1,-2.23
14,O=C(CS)NCCCCCCNC(=O)[C@@H]1C[C@@H]2C(=O)NCC(=O)N2[C@@H]1c1cccc(OCCO)c1,0.845
15,CCOC(=O)C[C@H]1[C@H](OC(=O)c2ccccc2-c2ccccc2)[C@@H](NC(=O)CC(C)C)c2cc(OCCCO)ccc2N1C(=O)Cc1ccc(OC)cc1,1.21
16,COc1ccc([C@H]2OC[C@@H]3C[C@@H](Cc4ccccc4)C(=O)N32)cc1,0.524
17,COc1ccc(CCNC(=O)[C@@]2(C)c3ccccc3C(=O)N(C(C)C)[C@H]2c2ccc(CO)cc2)cc1,-0.479
18,C=CCOC(=O)[C@@H]1[C@H]2C(=O)O[C@H](c3ccccc3)[C@H](c3ccccc3)N2[C@H](c2ccc(OCCOC(=O)[C@@H]3C[C@@H]4C(=O)NCC(=O)N4[C@@H]3c3ccc(O)cc3)cc2)[C@@]12C(=O)Nc1ccc(I)cc12,0.978

row,Compound,z-score
1,O=C1C[C@@](C(=O)NCCN2CCOCC2)(c2ccc([N+](=O)[O-])cc2)[C@@H](c2ccc(CO)cc2)N1CC12CC3CC(CC(C3)C1)C2,-2.56
2,COCCOC(=O)N1C(=O)[C@@]2(c3cc(C#CCC(C(=O)OC)C(=O)OC)ccc31)[C@H](C(=O)Nc1nc3ccccc3s1)[C@H]1C(=O)O[C@H](c3ccccc3)[C@H](c3ccccc3)N1[C@@H]2c1ccccc1OCCO,0.671
3,COC(=O)[C@@]1(Cc2ccccc2)[C@H]2c3cc(C(=O)N(C)C)n(Cc4ccsc4Br)c3C[C@H]2CN1C(=O)c1ccccc1,0.106
4,CC1CC/C=C\[C@H]2OC34C=CCN(C(C)(C)C)C(=O)[C@H]3N(CCO)C(=O)[C@@H]4C2C(=O)O1 (stereo partly drawn),0.126
5,C=C(CCCC)/C(=C/C[C@@H](OC(C)=O)c1ccc(OCCO)cc1)c1cnc2ccccc2c1,-0.0832
6,CC(C)C(O)C1C=CC2C(=O)N(c3ccccc3)C(=O)C2N1Nc1ccc([N+](=O)[O-])cc1 (stereo not drawn),-1.82
7,C=C(COC)/C(=C/C[C@H](OC(C)=O)c1ccc(CO)o1)c1cc(C(=O)OC)ccc1OC,-1.92
8,COC(=O)[C@@]1(Cc2ccc(OC)cc2)[C@H]2c3cc(C(=O)N(C)C)n(C)c3C[C@H]2CN1C(=O)c1ccccc1,1.77
9,CCOC(=O)[C@H]1C/C=C/C[C@H](C(=O)OCC)C(=O)O[C@H]2[C@@H](OC)O[C@H](CO)[C@@H](OC(=O)c3c(OC)cccc3OC)[C@@H]2OC1=O,-0.754
10,CC(C)NC(=O)[C@@]1(c2ccc([N+](=O)[O-])cc2)CC(=O)N(C2CCCCC2)[C@@H]1c1ccc(CO)cc1I,-1.57
11,CN1C(=O)C2C=CC(C(O)c3ccc([N+](=O)[O-])cc3)N(N3CCCCC3)C2C1=O (stereo not drawn),-2.07
12,COCCOC(=O)N1C(=O)[C@@]2(c3cc(C#CCNC(N)=O)ccc31)[C@H](C(=O)N1CCN(c3ncccn3)CC1)[C@H]1C(=O)O[C@H](c3ccccc3)[C@H](c3ccccc3)N1[C@@H]2c1ccc(OCCO)cc1,0.971
13,O=C1NC(=O)C2C1C=CC(C(O)c1cc(C(F)(F)F)cc(C(F)(F)F)c1)N2Nc1ccccn1 (stereo not drawn),-1.72
14,COCCOC(=O)N1C(=O)[C@@]2(c3ccccc31)[C@H](C(=O)N1CCc3cc(OC)c(OC)cc3C1)[C@H]1C(=O)O[C@H](c3ccccc3)[C@H](c3ccccc3)N1[C@@H]2c1ccc(OCCO)cc1,0.974
15,COC(=O)C(CC#Cc1ccc2c(c1)[C@]1(C(=O)N2)[C@H](C(=O)Nc2nc3ccccc3s2)[C@H]2C(=O)O[C@H](c3ccccc3)[C@H](c3ccccc3)N2[C@@H]1c1ccccc1OCCO)C(=O)OC,0.252
16,CN1C(=O)C2C=CC(C(O)c3ccccc3)N(N(c3ccccc3)c3ccccc3)C2C1=O (stereo not drawn),-0.586
17,COC(=O)[C@@]1(CCS(=O)(=O)c2ccccc2)N=C(c2ccc(OCCCO)cc2)O[C@H]1c1ccccc1CN=[N+]=[N-],0.495
18,COC(=O)[C@H](Cc1ccccc1)N1CC2=C[C@@H](C3CC3)n3c(=O)n(C)c(=O)n3[C@H]2[C@@H]1[C@@H](O)Cc1ccccc1,-0.218
